Experimental data taken from ChEMBL document CHEMBL3988442, “University of Dundee, Small-Polar-MMV Screening Library” (2021).
For some of these results: Entries with a potency or affinity are not part of this list.

How the values were obtained:
Set-up in all cases: scale not given: direction of the effect not stated beside the values
[1] = target: Protein translocase subunit SecA (Escherichia coli (strain K12)) (UniProt P10408); assay: Assay to Identify E. coli SecA ATPase Inhibitors; type: functional; settings: 30 µM
[2] = target: T1, Ubiquitin-activating enzyme e1, putative (Leishmania donovani (strain BPK282A1)) (UniProt E9BSI1); assay: Leishmania donovani Ubiquitin Activating Enzyme (LdE1); type: functional; settings: 30 µM
T1 sequence (whole entry): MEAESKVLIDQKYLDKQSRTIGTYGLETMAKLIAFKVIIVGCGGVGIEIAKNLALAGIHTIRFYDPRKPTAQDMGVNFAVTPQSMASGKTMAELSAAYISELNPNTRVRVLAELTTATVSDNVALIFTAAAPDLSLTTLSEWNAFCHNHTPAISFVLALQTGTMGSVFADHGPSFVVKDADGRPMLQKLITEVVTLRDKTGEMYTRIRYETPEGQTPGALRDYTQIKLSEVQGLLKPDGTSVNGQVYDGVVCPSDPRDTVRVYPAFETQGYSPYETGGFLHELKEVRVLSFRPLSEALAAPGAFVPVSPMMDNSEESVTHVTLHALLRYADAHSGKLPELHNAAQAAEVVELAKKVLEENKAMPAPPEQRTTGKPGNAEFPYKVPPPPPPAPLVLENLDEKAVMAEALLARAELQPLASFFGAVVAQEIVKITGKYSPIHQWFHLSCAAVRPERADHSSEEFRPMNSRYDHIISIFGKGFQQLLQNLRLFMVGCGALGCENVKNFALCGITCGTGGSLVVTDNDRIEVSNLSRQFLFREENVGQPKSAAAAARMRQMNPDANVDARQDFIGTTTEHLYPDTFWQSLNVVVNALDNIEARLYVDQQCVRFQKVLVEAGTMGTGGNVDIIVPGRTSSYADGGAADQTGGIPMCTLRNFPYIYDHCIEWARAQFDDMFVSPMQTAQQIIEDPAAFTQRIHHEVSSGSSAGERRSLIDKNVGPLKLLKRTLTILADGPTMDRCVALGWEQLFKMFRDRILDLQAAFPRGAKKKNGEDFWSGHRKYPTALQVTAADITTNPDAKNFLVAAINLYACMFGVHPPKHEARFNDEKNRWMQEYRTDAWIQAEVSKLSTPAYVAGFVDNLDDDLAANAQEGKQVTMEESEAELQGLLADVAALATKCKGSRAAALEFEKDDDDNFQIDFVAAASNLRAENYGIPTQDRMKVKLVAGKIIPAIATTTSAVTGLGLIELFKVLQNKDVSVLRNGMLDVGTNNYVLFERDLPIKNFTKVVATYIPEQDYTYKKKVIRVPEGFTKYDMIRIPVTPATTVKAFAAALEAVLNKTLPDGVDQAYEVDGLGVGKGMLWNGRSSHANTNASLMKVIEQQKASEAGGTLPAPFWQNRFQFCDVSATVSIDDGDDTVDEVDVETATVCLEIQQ

[3] = target: T2, Aspartate--tRNA(Asp/Asn) ligase (Mycobacterium tuberculosis (strain ATCC 25618 / H37Rv)) (UniProt P9WFW3); assay: Assay for Asp RNA synthetase-1 from Mycobacterium tuberculosis; type: functional; settings: 30 µM; note: in the data most compounds retested in dose-response had high values
T2 sequence (whole entry): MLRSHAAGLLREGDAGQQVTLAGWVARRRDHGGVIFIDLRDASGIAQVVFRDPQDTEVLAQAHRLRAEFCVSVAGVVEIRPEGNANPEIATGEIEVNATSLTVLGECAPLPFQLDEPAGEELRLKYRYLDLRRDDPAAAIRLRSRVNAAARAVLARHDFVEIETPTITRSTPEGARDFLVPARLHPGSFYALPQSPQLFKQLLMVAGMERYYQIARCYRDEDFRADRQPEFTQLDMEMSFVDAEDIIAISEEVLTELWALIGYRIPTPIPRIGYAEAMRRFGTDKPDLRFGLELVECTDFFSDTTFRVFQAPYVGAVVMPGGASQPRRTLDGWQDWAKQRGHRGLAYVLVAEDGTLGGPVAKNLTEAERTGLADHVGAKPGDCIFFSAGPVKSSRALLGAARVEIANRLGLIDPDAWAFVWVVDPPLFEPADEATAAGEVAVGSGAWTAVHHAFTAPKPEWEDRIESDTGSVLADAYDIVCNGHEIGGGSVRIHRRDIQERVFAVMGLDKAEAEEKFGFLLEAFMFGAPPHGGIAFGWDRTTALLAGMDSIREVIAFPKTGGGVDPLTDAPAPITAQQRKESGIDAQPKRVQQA

[4] = target: AMP-activated protein kinase, AMPK (Homo sapiens) (UniProt P54646+O43741+P54619+Q9UGJ0+Q9Y478+Q13131+Q9UGI9); assay: AMP-dependent Kinase enzyme assay. An in vitro enzyme assay that detects ADP turnover that is directly proportional to AMPK activity. This uses naive AMPK that is activated during the assay with MK-8722; type: functional; settings: 30 µM
[5] = target: Sialic acid-binding Ig-like lectin 9 (Homo sapiens) (UniProt Q9Y336); assay: Hs-Siglec9 ALPHAscreen SOP 20170721; settings: 10 µM
Trypanosoma cruzi = assay: Trypanosoma cruzi phosphomannomutase and mannose-1-phosphate guanylyltransferase assay; type: functional; settings: 10 µM
[6] = target: T3, Arginase-2, mitochondrial (Homo sapiens) (UniProt P78540); assay: in vitro enzyme assay to detect the production of urea directly proportional to the activity of Arginase II; type: functional; settings: 33.3 µM; note: in the data most compounds retested in dose-response had high values
T3 sequence (whole entry): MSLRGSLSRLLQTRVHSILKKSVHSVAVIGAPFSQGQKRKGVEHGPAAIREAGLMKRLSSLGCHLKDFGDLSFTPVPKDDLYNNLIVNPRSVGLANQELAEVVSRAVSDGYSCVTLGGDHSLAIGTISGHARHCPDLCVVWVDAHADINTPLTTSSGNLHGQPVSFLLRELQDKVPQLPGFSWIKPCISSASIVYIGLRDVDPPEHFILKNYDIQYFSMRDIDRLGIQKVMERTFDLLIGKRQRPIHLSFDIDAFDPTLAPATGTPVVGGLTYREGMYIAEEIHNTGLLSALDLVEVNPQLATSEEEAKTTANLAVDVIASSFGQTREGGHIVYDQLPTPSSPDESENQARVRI

[7] = target: T4, Proteasome subunit beta (Trypanosoma cruzi) (UniProt O96673); assay: Trypanosoma cruzi proteasome chymotrypsin-like activity (TcProtChymo) assay.; note: in the data most compounds retested in dose-response had high values; type: functional; settings: 9.37 µM
T4 sequence (whole entry): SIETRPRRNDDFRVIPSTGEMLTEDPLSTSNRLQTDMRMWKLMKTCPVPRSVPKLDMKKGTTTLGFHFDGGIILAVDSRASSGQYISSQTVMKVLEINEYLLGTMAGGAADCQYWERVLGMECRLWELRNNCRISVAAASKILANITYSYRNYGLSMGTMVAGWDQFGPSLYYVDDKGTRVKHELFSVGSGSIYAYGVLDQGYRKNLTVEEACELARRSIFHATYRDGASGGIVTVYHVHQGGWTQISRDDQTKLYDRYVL

Homo sapiens = organism: Homo sapiens; assay: To identify inhibition of the IFN signalling (Jak-Stat) pathway via expression of an eGFP reporter gene under the control of an IFN-stimulated response element (ISRE) containing MxA promoter.; type: functional; settings: 30 µM
[8] = target: Shiga toxin 2 (Escherichia coli O157:H7) (UniProt P09385+P09386); assay: E. coli 0.157:H7 Shiga Toxin SOP - stx2 screening assay; type: functional; settings: 30 µM
[9] = target: T5, Tyrosyl-tRNA synthetase, putative (Trypanosoma cruzi (strain CL Brener)) (UniProt Q4DSP6); assay: Trypanosoma cruzi tyrosyl tRNA synthetase (TcYRS) _High Tyrosine SOP; type: functional; settings: 30 µM; note: in the data most compounds retested in dose-response had high values
T5 sequence (whole entry): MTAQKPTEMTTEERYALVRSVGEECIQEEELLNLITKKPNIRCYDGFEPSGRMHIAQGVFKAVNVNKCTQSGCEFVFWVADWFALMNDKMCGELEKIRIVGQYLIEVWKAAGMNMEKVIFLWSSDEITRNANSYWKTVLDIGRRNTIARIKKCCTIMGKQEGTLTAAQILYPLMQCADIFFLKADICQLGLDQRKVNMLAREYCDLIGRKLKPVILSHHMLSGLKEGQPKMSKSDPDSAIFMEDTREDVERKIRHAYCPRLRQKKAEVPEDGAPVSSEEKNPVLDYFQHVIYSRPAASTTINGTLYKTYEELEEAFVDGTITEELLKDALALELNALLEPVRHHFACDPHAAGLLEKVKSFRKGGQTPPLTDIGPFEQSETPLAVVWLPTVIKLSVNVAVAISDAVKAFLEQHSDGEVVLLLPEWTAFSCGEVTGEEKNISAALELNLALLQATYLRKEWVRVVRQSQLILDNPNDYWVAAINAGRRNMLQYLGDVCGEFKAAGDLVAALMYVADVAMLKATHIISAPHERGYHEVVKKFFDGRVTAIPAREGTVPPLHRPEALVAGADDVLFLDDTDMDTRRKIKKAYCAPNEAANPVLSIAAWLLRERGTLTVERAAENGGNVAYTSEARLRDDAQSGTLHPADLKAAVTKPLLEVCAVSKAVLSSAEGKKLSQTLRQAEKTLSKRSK

[10] = target: T5, Tyrosyl-tRNA synthetase, putative (Trypanosoma cruzi (strain CL Brener)); assay: Trypanosoma cruzi tyrosyl tRNA synthetase (TcYRS) SOP; type: functional; settings: 30 µM
[11] = target: Chromo domain-containing protein 1 (Saccharomyces cerevisiae (strain ATCC 204508 / S288c) (Baker's yeast)) (UniProt P32657); assay: ScCHD-1 Enzyme Inhibition Assay; type: functional; settings: 30 µM; note: in the data most compounds retested in dose-response had high values
Chain of Chromo domain-containing protein 1 (Saccharomyces cerevisiae (strain ATCC 204508 / S288c) (Baker's yeast)) (P32657 whole entry, the tested form may be a part): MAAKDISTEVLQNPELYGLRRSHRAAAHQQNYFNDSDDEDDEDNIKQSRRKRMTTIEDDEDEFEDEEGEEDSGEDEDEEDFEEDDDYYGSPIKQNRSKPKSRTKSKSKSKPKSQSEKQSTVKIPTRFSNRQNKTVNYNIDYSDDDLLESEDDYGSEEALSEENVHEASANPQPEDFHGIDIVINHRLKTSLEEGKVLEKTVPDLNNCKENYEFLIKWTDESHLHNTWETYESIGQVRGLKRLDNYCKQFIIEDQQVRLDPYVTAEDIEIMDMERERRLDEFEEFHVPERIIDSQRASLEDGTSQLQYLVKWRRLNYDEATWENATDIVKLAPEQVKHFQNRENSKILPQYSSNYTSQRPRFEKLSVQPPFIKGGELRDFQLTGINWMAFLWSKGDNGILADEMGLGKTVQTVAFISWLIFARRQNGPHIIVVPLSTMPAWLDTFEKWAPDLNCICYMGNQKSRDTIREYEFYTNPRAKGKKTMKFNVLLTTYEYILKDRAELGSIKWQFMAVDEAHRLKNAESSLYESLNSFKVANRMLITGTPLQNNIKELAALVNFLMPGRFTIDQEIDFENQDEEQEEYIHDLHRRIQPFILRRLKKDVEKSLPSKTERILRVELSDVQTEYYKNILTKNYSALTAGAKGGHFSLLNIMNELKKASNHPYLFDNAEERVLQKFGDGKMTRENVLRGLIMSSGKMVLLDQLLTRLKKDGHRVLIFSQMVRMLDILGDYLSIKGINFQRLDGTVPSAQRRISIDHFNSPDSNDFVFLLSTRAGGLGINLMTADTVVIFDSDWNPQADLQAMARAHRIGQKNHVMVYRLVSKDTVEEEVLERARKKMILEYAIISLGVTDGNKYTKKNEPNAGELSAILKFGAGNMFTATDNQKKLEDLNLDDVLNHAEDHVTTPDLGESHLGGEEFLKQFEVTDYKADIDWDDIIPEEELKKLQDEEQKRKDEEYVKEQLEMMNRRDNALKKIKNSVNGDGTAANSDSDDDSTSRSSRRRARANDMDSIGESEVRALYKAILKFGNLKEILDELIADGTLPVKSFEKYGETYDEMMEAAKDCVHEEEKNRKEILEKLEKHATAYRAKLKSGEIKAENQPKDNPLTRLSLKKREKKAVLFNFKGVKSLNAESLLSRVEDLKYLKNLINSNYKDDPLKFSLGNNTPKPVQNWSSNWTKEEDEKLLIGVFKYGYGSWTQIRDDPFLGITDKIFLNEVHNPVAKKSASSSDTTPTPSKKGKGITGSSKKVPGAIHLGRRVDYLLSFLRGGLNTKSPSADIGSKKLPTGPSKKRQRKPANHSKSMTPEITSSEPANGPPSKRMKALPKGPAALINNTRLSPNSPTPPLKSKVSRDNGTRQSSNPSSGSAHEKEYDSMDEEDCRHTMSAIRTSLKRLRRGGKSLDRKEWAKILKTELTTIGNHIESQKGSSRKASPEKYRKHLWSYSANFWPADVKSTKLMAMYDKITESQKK

Chain of Sialic acid-binding Ig-like lectin 9 (Homo sapiens) (Q9Y336 whole entry): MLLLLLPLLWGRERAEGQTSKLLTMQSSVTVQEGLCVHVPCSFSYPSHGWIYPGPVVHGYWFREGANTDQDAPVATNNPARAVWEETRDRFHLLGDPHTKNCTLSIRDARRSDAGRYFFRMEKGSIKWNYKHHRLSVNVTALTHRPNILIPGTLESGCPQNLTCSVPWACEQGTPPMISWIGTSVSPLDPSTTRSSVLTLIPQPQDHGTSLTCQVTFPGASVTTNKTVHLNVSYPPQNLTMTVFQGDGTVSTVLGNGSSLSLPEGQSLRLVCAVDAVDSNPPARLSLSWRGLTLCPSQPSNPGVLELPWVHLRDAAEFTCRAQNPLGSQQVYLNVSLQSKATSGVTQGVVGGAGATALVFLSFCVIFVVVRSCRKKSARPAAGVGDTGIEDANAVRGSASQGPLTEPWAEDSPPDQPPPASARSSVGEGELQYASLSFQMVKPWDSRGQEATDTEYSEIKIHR
Chain of Protein translocase subunit SecA (Escherichia coli (strain K12)) (P10408 whole entry): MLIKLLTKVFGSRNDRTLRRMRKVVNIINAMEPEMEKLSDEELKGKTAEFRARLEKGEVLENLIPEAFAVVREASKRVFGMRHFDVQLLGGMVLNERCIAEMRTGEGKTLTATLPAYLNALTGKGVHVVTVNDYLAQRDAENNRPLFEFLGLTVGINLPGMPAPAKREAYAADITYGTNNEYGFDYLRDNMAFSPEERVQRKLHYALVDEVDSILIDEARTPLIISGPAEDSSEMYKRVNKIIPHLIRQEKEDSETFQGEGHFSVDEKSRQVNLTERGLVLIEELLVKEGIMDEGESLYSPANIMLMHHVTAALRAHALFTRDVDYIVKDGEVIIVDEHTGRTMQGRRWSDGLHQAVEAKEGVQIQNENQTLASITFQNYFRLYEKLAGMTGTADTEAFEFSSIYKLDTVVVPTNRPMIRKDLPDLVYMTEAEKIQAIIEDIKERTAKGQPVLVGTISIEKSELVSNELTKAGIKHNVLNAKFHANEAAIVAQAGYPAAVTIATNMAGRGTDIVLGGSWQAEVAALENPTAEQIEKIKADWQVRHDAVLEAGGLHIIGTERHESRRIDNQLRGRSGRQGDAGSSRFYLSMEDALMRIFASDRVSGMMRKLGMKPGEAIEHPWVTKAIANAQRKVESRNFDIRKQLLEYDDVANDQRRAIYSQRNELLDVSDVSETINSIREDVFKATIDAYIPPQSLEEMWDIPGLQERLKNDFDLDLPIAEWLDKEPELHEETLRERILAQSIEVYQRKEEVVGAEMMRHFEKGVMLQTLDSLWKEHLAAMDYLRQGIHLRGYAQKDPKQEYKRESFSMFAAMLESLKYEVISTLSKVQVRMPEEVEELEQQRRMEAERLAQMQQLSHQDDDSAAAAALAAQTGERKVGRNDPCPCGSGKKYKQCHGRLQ

| SMILES | Percent Effect [1] [%] | Percent Effect [2] [%] | Percent Effect [3] [%] | Percent Effect [4] [%] | Percent Effect [5] [%] | Percent Effect (Trypanosoma cruzi) [%] | Percent Effect [6] [%] | Percent Effect [7] [%] | Percent Effect (Homo sapiens) [%] | Percent Effect [8] [%] | Percent Effect [9] [%] | Percent Effect [10] [%] | Percent Effect [11] [%] |
| --- | --- | --- | --- | --- | --- | --- | --- | --- | --- | --- | --- | --- | --- |
| CC(C)c1nc(N2CCN3CCCC3C2)c2cnn(C)c2n1 (stereo not given) | -0.588 | 8.22 | 4.74 | -0.789 | 7.41 | 1.98 | -6.79 | 8.82 | -37.1 | -16.2 | 8.33 | 16.1 | -6.37 |
| O=C(N[C@H]1CN[C@H]2CCCO[C@H]21)c1ccno1 | -2.91 | 2.74 | 0.661 | -1.51 | 4.01 | 4.76 | -2.4 | 6.76 | -9.47 | 2.67 | 4.17 | 6.17 | 2.08 |
| CC(c1ccc(F)cc1)N1CCN(Cc2ccc(C#N)cc2)CC1 (stereo not given) | -5.23 | 13.5 | -0.88 | -5.75 | 2.94 | -4.81 | -0.401 | 7.57 | 18.8 | 24.7 | 4.43 | 13.6 | -5.01 |
| CCOCC(O)CN1CCN(C(=O)Cc2ccccc2C)CC1 (stereo not given) | 1.46 | 13.2 | -3.28 | -1.09 | 0.779 | -8.65 | 8.43 | 8.69 | 20 | 30.3 | 0.49 | 9.76 | -8.57 |
| c1cncc(OC[C@@H]2CCC[C@@]23CNCCO3)c1 | -5.75 | 8.11 | 1.15 | 89.4 | -7.32 | -6.75 | -3.5 | 13.1 | 9.54 | -12.4 | -3.24 | 0 | -2.43 |
| c1ccc(OC[C@H]2CCC[C@]23CN(Cc2nccs2)CCO3)nc1 | 1.87 | 0 | -0.162 | -19.9 | 5.02 | -2.36 | -15.2 | 3.08 | 34.4 | -11.8 | 1.06 | 3.85 | 3.38 |
| c1cncc(CO[C@H]2CC[C@H]3[C@@H]2OCCN3C2CCOCC2)c1 | 1.26 | 2.74 | 0.0456 | -4.02 | 5.81 | 7.14 | -0.399 | 4.37 | -1.77 | -20.6 | 3.12 | 8.64 | 1.15 |
| CN1C(=O)C2(CCN(CCO)C2)c2ccccc21 (stereo not given) | -3.9 | 10.8 | -3.9 | 5.24 | -5.82 | -4.01 | 0.319 | 24.9 | -2.44 | -6.34 | 1.08 | 12.8 | -1.83 |
| Cc1nc(CN2CCOCC3(CCN(c4ncccn4)C3)C2)cs1 (stereo not given) | -4.37 | 10.8 | 2.24 | 2.91 | -0.742 | 1.17 | 3.75 | 6.68 | -5.73 | -14.6 | 13.9 | 11 | -4.52 |
| CC1=N[C@@]2(CC[C@@H]3CNC[C@@H]32)C(=O)N1CC(C)C | 0.0241 | 13.5 | 7.41 | -8.73 | -11.6 | -6.35 | 7.96 | 11.2 | 30.2 | -6.54 | -1.08 | 0 | -5.25 |
